VP16 counter: inhibits Gal4-VP16 luciferase reporter, ROR gamma counter-screen | actives 3.5% (n = 310,000) | Drosophila S2 Gal4-VP16 UAS-luciferase, luminescence, 20 h | Potency, µM (titrated, usually from 53.6 µM), without a hit: at the top dose activity, negative = inhibition, actives largely listed as inhibitors;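 also: Gal4-VP16 expression switched on by copper sulfate through the metallothionein promoter; potency is read from the fitted curve at half-maximal effect; % is scaled to controls: 0 for no effect and ±100 for the full control effect; nearly all actives have a fitted effect of over 50% in size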
Chronic BCR inh: inhibitors of chronic active B-cell receptor signaling | ABC-DLBCL IkBa-CBG/CBR reporter, luminescence ratio, 4 h | actives 0.05% (n = 340,000) | Potency, µM (highest dose often 46.1 µM), for the others: at the highest dose activity change, negative = inhibition, actives largely listed as inhibitors; active = well fitted inhibition curve with a large enough effect in the signal ratio, with a control signal flat, not every such curve was filed as active; inconclusive = small, poorly fitted or top-dose-only effect, or effect the other way, or a change in a side signal; the % refers to the signal ratio;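 also: potency is read from the fitted curve at half-maximal effect; plate controls were basal doxycycline-induced cells for no effect and cells given 10 µM MG132 for full effect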
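Concentration-response series (up to 46 uM) were applied to TMD8 dual-reporter cells for 4 h at 37C with doxycycline. Green/red ratio, after filter-overlap correction, defined %Activity; red signal alone was normalised to basal cells and zero luminescence.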
Giardia kill: Giardia lamblia killing; Giardia lamblia trophozoite viability; activity change, % at 7.66 µM, hits read low; actives 0.15% (n = 340,000); AID 540267; in the data active = activity change below about -80%; inconclusive = between about -30% and that limit;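 also: parasites exposed to compound for two days anaerobically before the ATP read; % is scaled to controls: 0 for no effect and ±100 for the full control effect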
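Viability, read as ATP luminescence: trophozoites at 100 cells/well, compound added, 48 hrs anaerobic at 37 deg C, then 15-30 min room-temperature development before reading.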
RORgamma inh: blocks mouse ROR gamma transcriptional activity; actives 5.4% (n = 310,000); Drosophila S2 Gal4-RORgamma UAS-luciferase reporter, 20 h; AID 2551; Potency, µM (series often up to 53.6 µM), without a hit: at the top dose activity change, negative = inhibition, usual class: inhibitors; also: potency is read from the fitted curve at half-maximal effect; % is scaled to controls: 0 for no effect and ±100 for the full control effect; nearly all actives have a fitted effect of over 60% in size
Target sequence (P51450 whole entry, looked up, the tested form may be a part): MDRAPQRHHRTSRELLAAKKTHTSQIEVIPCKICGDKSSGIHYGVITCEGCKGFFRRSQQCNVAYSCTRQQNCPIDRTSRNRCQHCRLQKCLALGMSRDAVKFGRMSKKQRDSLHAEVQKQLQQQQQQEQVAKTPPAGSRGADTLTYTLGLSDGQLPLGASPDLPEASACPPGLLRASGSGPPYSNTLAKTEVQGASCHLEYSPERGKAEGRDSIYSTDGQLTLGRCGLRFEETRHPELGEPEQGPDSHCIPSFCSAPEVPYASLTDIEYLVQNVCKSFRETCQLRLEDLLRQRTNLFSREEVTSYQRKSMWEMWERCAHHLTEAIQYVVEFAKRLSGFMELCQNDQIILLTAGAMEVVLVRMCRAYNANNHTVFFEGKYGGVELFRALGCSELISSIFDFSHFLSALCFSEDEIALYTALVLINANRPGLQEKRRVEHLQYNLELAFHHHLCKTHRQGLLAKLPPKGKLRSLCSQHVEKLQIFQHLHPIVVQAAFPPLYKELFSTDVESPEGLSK
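ROR gamma transcriptional activity was tracked as Gal4-UAS luciferase output in stably transfected Drosophila Schneider cells, with compound added 1 hr before 700 uM copper sulfate induction and a 20 hr ambient-temperature incubation.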
MCF10A rereplic: DNA re-replication induction in MCF 10a cells; Potency, µM (top dose mostly 46.1 µM), for inactives: at the highest dose activity, positive = re-replication, most hits filed as activators; actives 2.9% (n = 350,000); MCF 10A DNA re-replication, Hoechst nuclear intensity, 48 h; AID 624296; also: potency is read from the fitted curve at half-maximal effect; % of control where 0% means no effect; nearly all actives have a fitted effect of over 50% in size
SW480 rerep: inducers of DNA re-replication in SW480 colon cancer cells. SW480 DNA re-replication, Hoechst DNA content imaging, 48 h. Potency, µM (doses to about 46.1 µM), for the others: top-dose re-replication activation, actives largely listed as activators. actives 1.8% (n = 340,000). AID 624297; also: potency is read from the fitted curve at half-maximal effect; % of control where 0% means no effect; nearly all actives have a fitted effect of over 55% in size
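Quantitative HTS format with DMSO vehicle controls; 48 hr drug incubation at 37 C, then 40 min Hoechst staining and scanning imager measurement at 405 nm excitation.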
An asterisk follows results filed as active; ? = inconclusive; . = no result shown; [ ] = dose if it differs, or a comment. An excerpt weighted towards active compounds, which were near 8.3% of everything screened. Unless noted, calls follow the shape of the dose curve; as a rule, active = well fitted curve in the direction sought with a large enough effect; inconclusive = small, poorly fitted or top-dose-only effect, or another doubt; inactive = no such curve, though single readings can be large; an effect the other way counts as inactive or inconclusive.

SMILES	VP16 counter	Chronic BCR inh	Giardia kill	RORgamma inh	MCF10A rereplic	SW480 rerep
COc1ccc(/C=C/C(=O)CC(=O)/C=C/c2cccc(O)c2OC)cc1O	4.3%	.	.	6.31µM*	.	.
CCCCN(CCCC)S(=O)(=O)c1ccc(C(=O)Nc2sc3c(c2C(N)=O)CCN(CC)C3)cc1	.	0.2%	.	.	.	.
Cc1ccccc1/C=N/Nc1ccnc2cc(Cl)ccc12	?	-1.0%	?	?	18.4µM*	?
CCC(CO)NCC#Cc1ccccc1 (stereo not drawn)	5.1%	?	5.6	-14.6%	5.0%	5.4%
Cc1cccc(NC(=S)NCc2ccc3c(c2)OCO3)c1C	12.6µM*	3.6%	-16.5	5.01µM*	2.2%	-4.4%
O=C(/C=C\Nc1ccccn1)c1ccc(Cl)cc1	10µM*	?	-24.2	7.08µM*	-17.5%	-16.3%
Cc1ccc(C)c(NC(=S)NCc2ccc3c(c2)OCO3)c1	-6.5%[0.365 µM]	7.4%	-10.9	?	2.6%	-0.3%[9.22 µM]
COc1ccccc1C(=O)Nc1ccc2c(c1)nc(CCNC(=O)c1ccccc1)n2C	-28.1%	?	-15.3	-38.9%	6.51µM*	13µM*
COc1cc(SC)ccc1C(=O)N1CCN(c2ccccc2OC)CC1	-6.0%	2.7%	-18.3	31.4%	18.4µM*	?
OCCC1CN(Cc2cn[nH]c2C2CCCCC2)CCN1C1CCCC1 (stereo not drawn)	2.6%	-11.0%	-6.8	0.7%	17.7%	-6.5%[1.84 µM]
Cc1cc(C(F)(F)F)c2c(N)c(C(=O)Nc3c(Cl)cccc3Cl)sc2n1	.	-5.3%	.	.	.	.
O=C1c2ccccc2C(=O)c2[nH]cnc21	?	?	?	11.2µM*	-1.9%	3.0%
CCOC(=O)Cc1cc(=O)n2[nH]c(-c3ccccc3)c(-c3ccccc3)c2n1	3.6%	-1.7%	14.3	?	-6.2%	-2.8%
CN(C)c1ccc(C(=O)Nc2nc3c(s2)CCCC3)cc1	11.2µM*	?	6.7	5.62µM*	0.3%	-7.4%
O=C(N/N=C/c1cccs1)/C(=C/c1ccccc1)NC(=O)c1ccccc1	?	-1.8%	1.9	11.2µM*	4.2%	-5.0%
Cc1ccc(S(=O)(=O)N(C(=O)c2ccncc2)c2ccc3oc4c(c3c2)CCCC4)cc1[N+](=O)[O-]	0.5%	1.2%	5.2	22.3%	14.6µM*	14.0%
Cc1cc(C)c(S(=O)(=O)Nc2cc(SCC(=O)O)c(O)c3ccccc23)cc1C	?	-7.1%	20.8	11.2µM*	?	?
Cn1cccc1/C=C1\SC(=Nc2ccccc2)NC1=O	1.6%	?	-1.8	-13.3%	?	?
S=c1[nH]nc(-c2cc(-c3ccccc3)n[nH]2)n1/N=C/c1ccc(Cl)cc1	?	?	10.2	?	?	-1.6%
Cc1cccc(NC(=O)CC(=O)Nc2cccc(C)c2)c1	-6.6%	0.4%	-4.0	17.6%	-21.1%	-0.8%
C=CCn1c(SCc2csc(C)n2)nc2sc3c(c2c1=O)CCC(C)C3 (stereo not drawn)	?	?	4.1	?	20.6µM*	-0.7%
Cc1ccc(NC(=O)Nc2ccno2)cc1	-9.3%	?	0.6	16.0%	-1.8%	-6.4%
Cc1ccc(/C=C2\SC(=S)N(CCCC(=O)Nc3ccccn3)C2=O)cc1	1.58µM*	?	0.4	0.447µM*	1.6%	4.4%
Cc1ccc2cc(CN(c3ccccc3C)S(=O)(=O)c3ccccc3)c(=O)[nH]c2c1	-11.9%	-0.4%	-8.0	8.2%	?	20.6µM*
O=C1C=CC(=O)N1Cc1ccccn1	.	.	8.4	.	-10.3%	-11.6%
